The list is not random: actives were taken first. Their share in the collection is about 4.1%.
NALP1 inh – inhibitors of NALP1 inflammasome in yeast | inhibition, % at 10 µM | AID 2071 | S. cerevisiae NALP1/ASC/caspase-1 growth, X-gal OD620, 72 h | 280,000 tested, 0.61% active; in the data active = inhibition mostly above about 24%, no sharp cut-off; inactive = mostly below about 32%
NALP3 yeast inh – NALP3 inhibition in yeast | 330,000 tested, 0.39% active | Yeast reconstituted NLRP3/ASC/caspase-1, beta-gal luminescence, 24 h | inhibition, % at 10 µM | AID 2825;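 active = inhibition of 50% or more; inactive = inhibition below 50%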
tim23-1 inh – inhibits growth of tim23-1 mutant yeast | S. cerevisiae tim23-1 growth, BacTiter-Glo luminescence, 24 h | inhibition, % at 20 µM | 330,000 tested, 1.3% active | AID 463212;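 active = growth inhibition of the mutant yeast at or above 50%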;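 note: temperature-sensitive mutant grown at 25 °C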
tim10-1 inh – growth inhibitors of tim10-1 mutant yeast. S. cerevisiae tim10-1 ts strain growth, BacTiter-Glo, 24 h. inhibition, % at 20 µM. 330,000 tested, 2.2% active;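 active = inhibition of at least 40%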;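 note: mutant grown at 25 °C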
TIM10 inh – TIM10 yeast growth inhibition | AID 463195 | inhibition, % at 10 µM | S. cerevisiae TIM10 strain growth, BacTiter-Glo luminescence, 24 h | 330,000 tested, 1.4% active;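 active = inhibition of 40% or more at the single tested concentration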;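 note: wild-type TIM10 isogenic control strain grown at permissive 25 °C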
tim23-1 conf – confirmation of tim23-1 mutant yeast growth inhibitors; 4,400 tested, 83% active; AID 463218; S. cerevisiae tim23-1 growth, BacTiter-Glo luminescence, 24 h; shares compounds with tim23-1 inh; inhibition, % at 20 µM;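 active = inhibition above about 39% in either of two replicate wells at 20 µM, limit read from the data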;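 note: temperature-sensitive tim23-1 mutant grown at 25 °C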
Numbers stand for hits; . = inactive; / = not tested or not shown.

SMILES	NALP1 inh	NALP3 yeast inh	tim23-1 inh	tim10-1 inh	TIM10 inh	tim23-1 conf
Cc1ccc2c(Cl)c(C)c(N3CCCCC3)nc2n1	46	.	67	.	.	58
CC(C)CN1Cc2ccccc2Oc2cc(Br)ccc2S1(=O)=O	/	/	50.9	.	.	.
O=C(O)CCC(=O)NCc1c(Cl)cccc1Sc1ccc(Cl)cc1	.	.	.	.	.	/
c1ccc2[nH]c(-c3ccc4c(c3)OCO4)nc2c1	/	.	76.9	.	.	58.7
Cc1ccc(/C=C2/Sc3ccc(C(=O)NCc4ccccn4)cc3NC2=O)cc1	.	.	.	.	.	/
Nc1ccccc1N=c1ssnc1Cl	.	/	/	/	/	/
COc1ccc(C(=O)Nc2ccc(S(=O)(=O)N3CCc4ccccc43)cc2)cc1	/	.	.	.	.	/
CC(CNC(=O)Cn1cnc2c(NCc3ccccc3)ncnc21)c1ccccc1 (stereo unspecified)	/	/	.	.	.	/
O=C1SC(c2ccccc2)=C/C1=C\N1CCCCC1	.	.	63	.	.	39
O=C(C(Cc1ccccc1)n1cccc1)N1CCN(c2ccccc2)CC1 (stereo unspecified)	.	.	55	.	.	.
CC(C)(C)C(=O)N1CCN(c2ncnc3scc(-c4ccccc4)c23)CC1	.	.	51	.	.	.
CCC(C)Sc1ccc(-c2nc3cc(C)ccn3c2NC2CCCCC2)cc1 (stereo unspecified)	/	.	56	.	.	47
O=Cc1cccnc1SCc1ccccc1	/	.	57	.	.	61
O=C(C[n+]1ccccc1)N/N=C/c1ccccc1F	.	.	.	.	.	/
Cc1cccc(C2=NN(c3ccccc3)[C@H](CO)[C@H]2c2ccc(F)cc2)c1	/	/	51	.	.	.
Cc1cc(C(=O)c2ccccc2)c(NC(=O)CCl)s1	.	.	55.2	.	.	.
O=C1C=C(c2cccc(Cl)c2O)C[C@@H](c2ccc(Cl)cc2)C1	/	.	56.7	.	.	39.9
CCn1cnc2cc(NCc3ccc(Br)cc3)ccc21	.	.	53	.	.	66
O=C(Nc1ccc(S(=O)(=O)N2CCCC2)cc1)c1ccc([N+](=O)[O-])o1	/	.	52	.	.	34
COc1ccc(NC(=O)CCCC(=O)NCCc2ccc(OC)c(OC)c2)cc1	.	.	.	.	.	/
O=C(CN1C(=O)c2ccccc2S1(=O)=O)c1ccc(Cl)cc1Cl	.	.	51	.	.	.
Cc1nc(-c2cnn(-c3ccccc3)c2)c2cc(C)oc2n1	.	.	51	.	.	45
Cc1cc(=O)c(C(=O)O)cn1Nc1ccc(Cl)cc1	.	.	.	.	.	/
Nc1cc([N+](=O)[O-])cc2oc(-c3ccccc3)cc12	.	.	54	.	.	45
Fc1ccccc1OCCn1c(=S)[nH]c2ccccc21	.	.	.	.	.	/
SMILES	NALP1 inh	NALP3 yeast inh	tim23-1 inh	tim10-1 inh	TIM10 inh	tim23-1 conf
COc1ccc(/C(C)=N/NC(=O)c2cc(C)[nH]n2)c(OC)c1	.	.	.	.	.	/
O=c1[nH]c(NCCCO)nc2c1C1(CCCC1)Cc1ccccc1-2	.	.	.	.	.	/
CCN(CC)S(=O)(=O)c1ccc2[nH]c(=O)cc(C(=O)NCC3CCCO3)c2c1 (stereo unspecified)	/	.	.	.	.	/
COc1cccc(Nc2ncnc3c2cnn3-c2cccc(C)c2)c1	.	.	.	.	.	/
CN(C#N)c1nc(Cl)nc(Nc2cccc(Cl)c2)n1	.	.	69	.	.	.
COc1ccc(Nc2cc(NCCCO)c([N+](=O)[O-])c3nonc23)cc1	.	.	.	.	.	/
O=c1cc(-c2cccc(Br)c2)nc(-c2ccccc2F)o1	.	.	63	.	.	57
O=C(O)CCSCCCN1C(=O)c2cccc3cccc(c23)C1=O	.	.	.	.	.	/
COc1cc(C(C[N+](=O)[O-])c2c(C)cc3ccccn23)ccc1O (stereo unspecified)	.	.	.	.	.	/
CCOc1ccccc1N1CCN(C(=S)NCc2ccc(Cl)cc2)CC1	.	.	55	.	.	46
Cc1ccc(C(=O)N2CCSC2=S)cc1	.	.	56	.	.	51
O=C(NCc1ccccn1)c1cc(S(=O)(=O)N2CCCCC2)ccc1Cl	/	.	.	.	.	/
CCOc1ccc(Nc2ccc([N+](=O)[O-])c3nonc23)cc1	.	.	67	.	.	61
Cn1c(NCc2ccco2)nc2c1c(=O)n(Cc1ccc(Cl)c(Cl)c1)c(=O)n2C	.	.	.	.	.	/
COc1ccc(-c2nn(-c3ccccc3)cc2/C=N/O)cc1OC	.	.	.	.	.	/
CN(C(=O)c1ccccc1C(=O)OCC(=O)c1ccc(F)c(F)c1)C1CCCCC1	/	.	.	.	.	/
Cc1nonc1C(=O)N/N=C/c1ccc([N+](=O)[O-])o1	.	.	.	.	.	/
O=C(/C=C/c1ccccc1Cl)OCC(=O)c1ccc[nH]1	/	.	53.0	.	.	45.2
CCN1CCN(c2ccc(NC(=O)c3cc(OC)c(OC)c(OC)c3)cc2)CC1	.	.	.	.	.	/
COc1ccc(C(=O)N/N=C/c2ccc3cccc(O)c3n2)cc1	.	.	53	.	.	54
C/C(=N\NC(=O)c1ccccc1OCCOc1ccccc1)c1ccccc1F	/	.	53.4	.	.	.
Nc1c(N(Cc2ccco2)C(=O)c2ccc(Cl)cc2)c(=O)[nH]c(=O)n1Cc1ccccc1	/	.	59.7	.	.	65.6
O=S1(=O)CCOC[C@H](CC2CCCCC2)N1Cc1ccccc1Br	.	.	.	.	.	/
CN(CCCNC(=O)c1ccc(CS(=O)c2ccc(Br)cc2)o1)Cc1ccccc1 (stereo unspecified)	.	.	.	.	.	/
CC(=O)Nc1ccc(C2=CC(=O)C[C@H](c3ccc(Cl)cc3)C2)cc1	/	.	50.9	.	.	42.0
SMILES	NALP1 inh	NALP3 yeast inh	tim23-1 inh	tim10-1 inh	TIM10 inh	tim23-1 conf
Cn1ccnc1SCC(=O)n1c2c(c3ccccc31)CCCC2	.	.	50.8	.	.	41.5
O=C(Nc1ccc(C(=O)N2CCCc3ccccc32)cc1)c1cccs1	.	.	51.9	.	.	44.3
CCOC(=O)c1c(CN(C)C)n(C)c2c(O)c(N=NC(N)=O)c3ccc(Br)cc3c12	.	.	54	.	.	.
COc1ccc(Nc2nc(-c3cccs3)nc3ccccc23)cc1	.	.	.	.	.	/
O=C1NN=C(c2ccc(Br)cc2)CC1c1ccc(Cl)cc1 (stereo unspecified)	.	.	59.8	.	.	71.7
O=C(Nc1nc2ccccc2[nH]1)c1ccc(OC(F)F)cc1	.	.	63.4	.	.	59.1
O=C(Oc1ccccc1/C=C\C(=O)c1cc2ccccc2o1)c1cccc(F)c1	.	.	51.6	.	.	57.5
Cc1ccccc1-c1nnc2c3ccccc3c(C)nn12	.	.	.	.	.	/
COc1ccc(-c2cc(=O)c3ccccc3[nH]2)cc1	.	.	.	.	.	/

Screening results (PubChem)
